Bioassay records as filed in PubChem BioAssay.
An excerpt weighted towards active compounds, which were near 4% of everything screened.
Mtb bLac sens: beta-lactam sensitization of Mtb H37Rv, H37Rv; M. tuberculosis H37Rv growth with meropenem, percent inhibition; inhibition, % at 25 µM; 0.27% of 330,000 active; call rule not given here;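 note: growth measured after seven days incubation then overnight dye step; 0% = bacteria only wells and 100% = bacteria with antibiotic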
CCHF vOTU inh: CCHFV vOTU protease inhibitors, primary screen, biochemical, Pep-AMC substrate, fluorescence | Crimean-Congo hemorrhagic fever virus L polyprotein viral ovarian tumor (vOTU) protease … | inhibition, % at 11.5 µM | 0.55% of 370,000 active; note: 0% = vehicle wells with enzyme and 100% = no enzyme wells
GDH-TPI counter: GDH-TPI coupling enzyme inhibitors, primary screen, artefact control for M. tuberculosis FBA inhibitor project, biochemical, absorbance, full deck | AID 588335, 2011 | inhibition, % at 4.8 µM | GDH-TPI coupled enzyme counterscreen, NADH absorbance | 1.2% of 360,000 active;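 note: 0% = DMSO wells and 100% = wells lacking the enzyme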
Mtb FBA inh: Mtb FBA enzyme inhibitors, primary screen, biochemical, fluorescence, strain H37Rv | Fructose-bisphosphate aldolase (Mycobacterium tuberculosis (strain ATCC 25618 / H37Rv)), … | purified M. tuberculosis FBA, fluorescence read-out | inhibition, % at 1 µM | 2.3% of 360,000 active | AID 588726, 2011; in the data active = inhibition above about 27%;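 note: 0% = vehicle and 100% = reference inhibitor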
Target sequence (P9WQA3 whole entry, looked up): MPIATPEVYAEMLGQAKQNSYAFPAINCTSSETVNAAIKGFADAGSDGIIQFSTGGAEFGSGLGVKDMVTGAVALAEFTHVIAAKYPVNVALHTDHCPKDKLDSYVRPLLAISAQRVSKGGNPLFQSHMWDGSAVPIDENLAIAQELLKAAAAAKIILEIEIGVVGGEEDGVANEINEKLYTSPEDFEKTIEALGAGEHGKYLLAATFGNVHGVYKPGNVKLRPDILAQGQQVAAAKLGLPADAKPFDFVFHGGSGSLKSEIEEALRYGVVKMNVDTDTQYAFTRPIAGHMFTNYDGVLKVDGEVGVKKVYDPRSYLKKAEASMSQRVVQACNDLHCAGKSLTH
MazEF act: activators of E. coli MazEF toxin-antitoxin RNase, primary screen, biochemical, fluorescence, uHTS; Endoribonuclease toxin MazF (Escherichia coli (strain K12)), P0AE70; FAM/BHQ RNA-DNA oligo cleavage fluorescence, 5 h; activation, % at 20 µM; 0.32% of 350,000 active; in the data active = activation above about 50%
Target sequence (P0AE70 whole entry, looked up): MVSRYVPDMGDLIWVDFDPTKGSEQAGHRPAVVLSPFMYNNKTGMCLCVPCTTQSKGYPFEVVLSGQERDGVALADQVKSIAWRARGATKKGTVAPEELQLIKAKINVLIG
Numbers without * were called inactive; ? = inconclusive; . = no result given; + = active, no number. Cut-off read from the data, not from the text of the source, unless noted: active = inhibition above about 30%; inactive = the rest.

SMILES	Mtb bLac sens	CCHF vOTU inh	GDH-TPI counter	Mtb FBA inh	MazEF act
COc1ccc(/C=C2\SC(=O)N(CCn3cnnn3)C2=O)cc1	-7	14	38*	-2	0
Cc1ccc([N+](=O)[O-])cc1N/C=C1\CCCCC1=O	-6	16	3	-6	98*
O=C(N/N=C/c1ccc(OC(=O)c2ccc([N+](=O)[O-])cc2)cc1)c1cccnc1	41	-5	2	-1	2
CCCn1c(=N)c(S(=O)(=O)c2ccccc2)cc2c(=O)n3cccc(C)c3nc21	4	-3	-7	2	3
O=C(NCC(=O)N(Cc1cccs1)C(C(=O)NC1CCCC1)c1cccnc1)c1ccco1 (stereo not given)	-7	8	-3	117*	1
O=C(CCN1C(=O)S/C(=C\c2ccccc2)C1=O)Nc1ccc(O)cc1C(=O)O	2	16	38*	-2	3
Cc1c(C)c2c(OCC(=O)NCC3CCC(C(=O)O)CC3)cc3c(c2oc1=O)CCC(C)(C)O3 (stereo not given)	.	-59	8	120*	.
Nc1nc(-c2cc(O)ccc2[N+](=O)[O-])cc(-c2ccccc2)c1[N+](=O)[O-]	2	18	33*	3	-4
CCCCn1c(O)c(/C=N/N2CCOCC2)c(=O)[nH]c1=S	3	-5	37*	3	1
CCOc1ccc(/C=C/c2nc(C#N)c(NCCCOC)o2)cc1	74	-29	20	12	-7
c1ccc(N/N=C2\CCCc3ccccc32)nc1	55	16	32*	-4	0
CCn1c(=O)n(CC(=O)N2CCC(C)CC2)c(=O)c2ccccc21	.	-1	.	.	.
Cc1cc(=O)oc2c(C(=O)/C=C\c3cccs3)c(O)ccc12	66	-1	42*	1	2
Cc1ccc(/C=C2\C(=N)N3N=C(CC(=O)N4CCOCC4)SC3=NC2=O)o1	2	27	45*	5	-10
CCC1CCCCN1C(=O)c1cc2c(=O)n3cccc(C)c3nc2s1 (stereo not given)	3	.	7	16	-28
COc1ccc(/C=C2/SC(=S)NC2=O)cc1OCc1ccccc1	88	-3	19	-1	-3
CNc1cncc(-c2ccc(OC)cc2)n1	.	-213	19	172*	.
Cc1ccc2nc(-c3ccc(CN4CCC5(CC4)CNc4ccccc45)cc3)c(-c3ccccc3)nc2c1	.	13	.	.	.
Nc1ccc2c(C(F)(F)F)cc(=O)oc2c1	-6	-186	16	63*	0
Cc1nc2c(ccc3nc(NC(=O)c4ccc5c(c4)OCCO5)sc32)s1	4	-7	17	7	73*
O=c1oc2cc(O)ccc2cc1S(=O)(=O)c1ccccc1	?	-368	15	+	-20
COc1ccccc1C=NN=Cc1ccccc1OC	.	6	31*	-2	2
Cc1cc(-c2ccco2)c(C#N)c2nc3ccccc3n12	-1	-1	31*	2	+
O=C(/C=C/c1ccccc1Cl)Nc1cccc(S(=O)(=O)NC2=NCCCCC2)c1	-1	6	0	-1	-12
CCOC(=O)C1=CN(C)C=C(C(=O)OCC)C1c1ccsc1	1	-261	9	+	-4
SMILES	Mtb bLac sens	CCHF vOTU inh	GDH-TPI counter	Mtb FBA inh	MazEF act
c1ccc2c(c1)CCCN2c1nc2ccccc2n2cnnc12	-12	8	36*	2	5
COCCn1c(-c2ccsc2)nc2c1c(=O)[nH]c(=O)n2CC(C)C	-1	-8	5	5	-2
O=S1(=O)N[C@H](Cc2ccccc2)COc2cc(N3CCCC3)ccc21	.	-2	.	.	.
CCOC(=O)COc1cc2oc(=O)cc(C)c2cc1[N+](=O)[O-]	-11	-12	7	-1	-3
CC[C@@H](CCC1CCCCC1)CN(c1ccccc1)S(C)(=O)=O	.	15	.	.	.
O=C(NCC12CC3CC(CC(C3)C1)C2)c1nc2ncccn2n1	-14	-1	-15	0	96*
COC1=C[C@H](C(=O)NC2CCN(Cc3ccccc3)CC2)[C@H](C)[C@@H](c2ccccc2)CC1=O	.	0	.	.	.
COc1ccc2cc(C(=O)O)ccc2c1	2	3	10	5	-10
COc1ccc(-c2oc3ccc(-c4cc(OC)c(OC)c(OC)c4)cc3c2-c2ccc(OC)cc2)cc1	17	-9	.	.	-8
CCOC(=O)C1=C(C)NC(SC(C)=O)=NC1c1ccc(OC(C)=O)c(OC)c1 (stereo not given)	-5	-3	36*	4	-5
COC(=O)c1cc2c(c3c4cc(C)ccc4n(S(=O)(=O)c4ccc(C)cc4)c13)C(=O)N(Cc1ccccc1OC)C2	.	-9	.	.	.
COc1ccc(C2C(C#N)=C(C)NC3=C2C(=O)CC(C)(C)C3)cc1 (stereo not given)	-3	-96	13	17	-5
CC(C)Cn1c(N)c(C(=O)COC(=O)c2ccncc2)c(=O)n(C)c1=O	-5	-1	10	7	18
COc1ccc(C=CC(C)=NNC(=O)c2ccncc2)cc1	.	16	54*	0	-3
C#CCN1C(=O)C(O)(CC(=O)/C=C/C=C/c2ccccc2)c2ccccc21 (stereo not given)	-3	2	15	0	2
CC(=O)N[C@@H]1C[C@@H]2O[C@H](CO)CC[C@@H]2O[C@@H]1CCc1ccc(-c2ccc(F)cc2)cc1	.	6	.	.	.
CCOC(=O)c1cnn2c(C(F)(F)F)cc(-c3cn(C)nc3C)nc12	-6	-27	21	72*	4
COCC(=O)N(C)[C@H]1C[C@H]2c3[nH]c4c(-c5ccc6c(c5)OCO6)cccc4c3CCN2C(=O)[C@H]1[C@H](C)O	.	0	.	.	.
COc1ccc(/C=C/S(=O)(=O)NCC(C)C)c(CNC(=O)OC(C)(C)C)c1	.	9	.	.	.
C=CCN1[C@H](CC(C)C)COc2cc(N3CCSCC3)ccc2S1(=O)=O	.	13	.	.	.
CCOc1ncccc1C(=O)NNC(=O)c1cccc(S(=O)(=O)Nc2ccc(OC)cc2)c1	-3	-1	2	-1	-2
Cc1nc(S/C(=C/c2ccc(OCc3ccc(C(=O)O)cc3)cc2)C(=O)O)n[nH]1	-2	11	31*	4	-2
COc1ccc(-c2nnc(SCc3nc4ccccc4c(=O)[nH]3)o2)cc1	-2	-13	-3	-3	9
NC(=S)N/N=C/c1c(O)ccc2ccccc12	22	12	32*	-3	3
O=c1c2ccccc2n(Cc2ccccc2)n1[C@@H](Cc1ccccc1)Cn1cc(C2CCCC2)nn1	.	-13	.	.	.
Cc1cccn2c(=O)c3cc(C(=O)NCCN4CCOCC4)c(=N)n(CCCN4CCOCC4)c3nc12	-5	-105	7	114*	-4
O=C(NN=Cc1ccc(OC(F)F)cc1)c1ccc(NS(=O)(=O)c2cccs2)cc1	3	19	33*	0	1
COc1ccc(/C=N/NC(=O)c2ccc(NC(=O)c3cccc([N+](=O)[O-])c3)cc2)c(C(=O)O)c1OC	0	24	31*	2	4
